Assay results taken from the supplement of paper PMC6555819.

How the values were obtained:
Assay in all cases: PBM binding z-score (relative to random genomic background probes); higher = stronger binding; sequences stand for … in GC…GCGATTGACAGCGTAGAATGAAGG
[1] = system: RARb homodimer (NR concentration 270 nM)
Procedure, shortened: (§1)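 Regression normalization was applied to scanned fluorescence from custom Agilent 4×180K protein-binding microarrays. Before scanning, arrays were incubated 1 h with ligand-free nuclear receptor dimers, and binding was detected with antibodies against each partner (one per run). Binding z-scores use the random background probes as reference.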

[2] = system: RARg:RXRa (NR concentration 270 nM, RXRa partner concentration 90 nM)
Procedure, shortened: as §1

[3] = system: RARg homodimer (NR concentration 270 nM)
Procedure, shortened: as §1

[4] = system: RXRa DBDmut IVT, anti-RXR (DBD mutation: RXRa K156A/R161A, NR concentration 90 nM)
Procedure, shortened: as §1

[5] = system: RXRa homodimer (NR concentration 180 nM)
Procedure, shortened: as §1

[6] = system: THRa:RXRa (NR concentration 90 nM, RXRa partner concentration 90 nM)
Procedure, shortened: as §1

[7] = system: THRa homodimer (NR concentration 90 nM)
Procedure, shortened: as §1

[8] = system: VDR homodimer (NR concentration 270 nM)
Procedure, shortened: as §1

Row | Sequence | PBM binding z-score [1] | PBM binding z-score [2] | PBM binding z-score [3] | PBM binding z-score [4] | PBM binding z-score [5] | PBM binding z-score [6] | PBM binding z-score [7] | PBM binding z-score [8]
1 | CCTTACGGGTCACTGACAGGTTATATCATTTGGA | 3.45 | 5.75 | 4.58 | 1.64 | 5.22 | 2.96 | 0.162 | 1.32
2 | CAGCCTAGGTCAGGGCCAGTATAGGAGGAACGTT | 2.58 | 3.08 | 3.8 | -0.416 | 1.54 | 2.11 | 0.526 | -0.18
3 | TCATATAGGGAAAAGGTGAAAGTCGGTGTGGTAA | 2.04 | 1.27 | 0.821 | 2.07 | 1.93 | 1.27 | 0.582 | 0.643
4 | CCTGCTAGGTCATGGTCTGCTAATCTACAGTATG | 2.97 | 3.73 | 4.43 | 2.02 | 2.66 | 3.17 | 1.35 | 0.439
5 | TCTTGTAGATCAAAGGTGAAGAAAGCCGAAGCCT | 0.902 | 0.905 | 0.395 | 0.392 | 1.75 | 0.776 | -0.461 | -0.594
6 | TCAGACAGGTGAAGGTATCTCAGGTACGCAGTCG | 0.873 | 0.518 | 0.586 | 1.55 | 0.95 | 1.2 | 0.503 | 0.113
7 | TAGCCTAGGTCATGCGGGCGAGTATAGTGTCGGC | 2.94 | 3.64 | 3.75 | 0.518 | 2.68 | 2.89 | 1.22 | 0.494
8 | TCGAGTAGGTTAGTCGGGGTATTCAGCCAACATA | -0.161 | -0.227 | -0.435 | 0.0822 | -0.0938 | 1.71 | -0.175 | -0.161
9 | CGTCCAAGGTCAGTAGGTCAGTGAAAGCGACGTG | 4.74 | 5.95 | 6.1 | 2.72 | 4.05 | 3.35 | 1.74 | 1.94
10 | ATCGAAAGCTCGAGGTGAGTATAGAGAAAGGGAA | -0.503 | 0.0363 | 0.189 | -0.888 | -0.0727 | 0.963 | -0.199 | -0.71
11 | CAAACTAGGTCAAAGGGCAAAGTCGAGCCAACCA | 3.81 | 6.04 | 5.28 | 1.76 | 7.35 | 3.56 | 0.847 | 1.06
12 | ACTTACGGGTCAATGAGGTTATAGCACGCGTATA | 3.59 | 5.05 | 4.75 | 2.58 | 6.03 | 4.16 | 1.57 | 3.35
13 | TCTTGTAGATCAACAGGAGGTGAAGAAAGATCGA | 0.000947 | 0.381 | 0.0903 | 0.184 | 0.315 | 0.726 | -0.344 | -0.884
14 | CCTATTAGTTCACCATAAGGGCAACCGAAGCTCG | 3.48 | 4.31 | 2.61 | 2.82 | 1.69 | 3.37 | 1.73 | 2.41
15 | TCTAGTAGGCCAGAGGGTCACTCAAGAGGTACGG | 2.95 | 2.83 | 2.16 | 0.571 | 2.75 | 1.74 | 0.0135 | 0.631
16 | CGAACTAGGTCATCCAGTACAGTGAATACATTGA | 3.05 | 3.9 | 4.84 | 2.61 | 2.78 | 3.04 | 1.43 | 2.24
17 | GGAACGAGGGCATACGAGTTGATAGCATGGCGAT | 0.493 | 1.12 | 1.65 | 2.41 | 1.02 | 2.92 | -0.328 | 2.37
18 | TTACCAAGGTGACAGGTCGTTGATGCACGCCTTG | 1.52 | 1.37 | 1.17 | 0.0135 | 1.61 | 2.19 | 1.19 | 0.797
19 | CCTTGGAGGACAGAAGGTCAGAGCTGTCCGCTTT | 3.56 | 3.54 | 3.38 | 0.276 | 1.95 | 2.22 | 0.0306 | 0.62
20 | CTCGAAAGGTCGTGCGCAGGTGAGTATACCAAAC | 2.93 | 5.81 | 3.83 | 1.76 | 5.1 | 3.58 | 0.11 | 0.912
21 | TAGCCTCGGTCATGCGGGCCAGTATAGTGTCGGC | 1.58 | 1.57 | 2.52 | -1.04 | -0.228 | -0.135 | -0.62 | -0.697
22 | CCAGACAGGTCAGAAGGTAACTCAGCCTCGATTA | 2.66 | 3.85 | 3.63 | 1.34 | 2.61 | 1.39 | 0.239 | 0.366
23 | TCTGCTAGGTCAACGATGGTCAGGTAATCTGCTA | 3.36 | 4.2 | 5.52 | 1.12 | 3.11 | 3.09 | 1.34 | -0.177
24 | GCCGCTAGGTCAACTGATGGTCAGCTAAAGCTCG | 3.66 | 5.19 | 5.22 | 1.45 | 2.97 | 2.97 | 0.878 | -0.321
25 | GGAACGAGGGCATTCGAGTTGATACCATGGCGAT | 0.873 | 1.26 | 1.46 | 3.31 | 0.823 | 3.34 | -0.337 | 3.45
26 | AGTCAAAGTTAATCTAGGTAACGTAAGATATGCT | -0.203 | 0.152 | 0.434 | -0.168 | 0.0123 | 2.91 | 0.311 | -0.189
27 | ATCGCAAGGTCGAGGTGAGTATAGAGAAAGGGAA | 1.76 | 2.55 | 2.56 | 0.563 | 2.35 | 2.62 | 0.694 | 0.322
28 | CCTACTGGGCCAAAGGTCATTAATTCCAATGCTC | 4.19 | 5.3 | 4.49 | 1.34 | 6.16 | 3.01 | 0.695 | 2.77
